Measured values reported in PubChem BioAssay (NCI).
The panel holds about 83,000 compounds, 20% with a hit somewhere; the sample as a whole holds those more often.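 Assay: single dose, 48 h. Readout: percent growth (0 = no net growth; negative = cell death). Active: <10.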 Unmarked numbers belong to inactive results. Calls of active or inactive are those of the source.

system: OVCAR-5 ovarian; assay: NCI-60 one-dose screen, 48 h (100 = growth as untreated, 0 = no growth, -100 = all killed); settings: 10 µM

Going from `CC/C(=C(\c1ccc(O)cc1)c1ccc(OCCN(C)C(=O)COCCNC(=O)Cc2ccc3c(c2)CN([C@@H]2CCC(=O)NC2=O)C3=O)cc1)c1ccccc1` to `CC/C(=C(/c1ccc(O)cc1)c1ccc(OCCN(C)C(=O)COCCOCCNC(=O)Cc2ccc3c(c2)CN([C@@H]2CCC(=O)NC2=O)C3=O)cc1)c1ccccc1`, the growth rises from 65.5% to 86.6%.

Compared with `CC/C(=C(\c1ccc(O)cc1)c1ccc(OCCN(C)C(=O)CCOCCNC(=O)c2ccc3c(c2)CN([C@@H]2CCC(=O)NC2=O)C3=O)cc1)c1ccccc1`, `CC/C(=C(/c1ccc(O)cc1)c1ccc(OCCN(C)C(=O)COCCOCCNC(=O)c2ccc3c(c2)CN([C@@H]2CCC(=O)NC2=O)C3=O)cc1)c1ccccc1` is higher in growth: 79.5% for the first, 86.8% for the second.

Going from `CC/C(=C(/c1ccc(O)cc1)c1ccc(OCCN(C)C(=O)CCOCCNC(=O)Cc2ccc3c(c2)CN([C@@H]2CCC(=O)NC2=O)C3=O)cc1)c1ccccc1` to `CC/C(=C(\c1ccc(O)cc1)c1ccc(OCCNC)cc1)c1ccccc1`, the growth rises from 86.7% to 106%.

same assay, conditions: 10 µM unless noted

Going from `N#CC1=C(c2cccs2)Nc2c(c(-c3ccccc3)nn2-c2ccccc2)C12C(=O)Nc1ccccc12` (stereo not drawn) to `N#CC1=C(c2ccco2)Nc2c(c(-c3ccccc3)nn2-c2ccccc2)C12C(=O)Nc1ccc(Cl)cc12` (stereo not drawn), the growth falls from 57.7% to 53.5%.

Going from `O=C1CC(c2ccc(I)cc2)OC2C=Cc3ccccc3C12` (stereo not drawn) to `O=C(c1ccc(O)cc1)C1[C@H](c2ccccc2Br)[C@@H](c2ccccc2)NC12C(=O)Nc1ccccc12` (stereo partly drawn), the growth falls from 115% to 56.7%.

Compared with `COc1ccc([C@H]2C(C(=O)c3ccc(Cl)cc3)C3(N[C@@H]2c2ccccc2)C(=O)Nc2ccccc23)cc1` (stereo partly drawn), `CS(=O)(=O)c1ccc(-n2nc(C(=O)NCc3ccccc3)cc2-c2ccc(Cl)cc2)cc1` is higher in growth: 50.5% for the first, 105% for the second.

Compared with `COc1ccc2c(c1)N=c1c-2cc2c(O)[nH]c(=S)n2c1=O`, `COc1ccc(NC2=C(I)C(=O)C(C)=C(C)C2=O)cc1` is higher in growth: 53.5% for the first, 53.9% for the second.

First: CS(=O)(=O)Nc1cc(-c2ccc3ncnc(N4CCc5cc(F)c(Cl)cc54)c3c2)cnc1Cl
Second: CC(Nc1ncnc2ccc(-c3ccc4oc(N)nc4c3)cc12)c1ccccc1 (stereo not drawn)
The growth of the first is lower: 11.1% for the first, 25.4% for the second.

Going from `COc1cc(NC(=O)C(C)C)ccc1C(=O)NC(=S)Nc1ccc(S(N)(=O)=O)cc1` to `COC(=O)c1c(C(=O)OC)c2ccc3c4ccccc4ccc3n2c1C(=O)OC`, the growth falls from 110% to 106%.

First: CC1=C(C(=O)OC(C)C)C(c2ccc(O)cc2)NC(=O)N1 (stereo not drawn)
Second: CC(C)(C)OC(=O)N1CCC2(CC1)Oc1ccccc1[C@H]1CC(c3ccc(Br)cc3)=NN12
The growth of the first is lower: 105% for the first, 122% for the second.

Going from `COc1cccc(/C=C/c2nc3ccccc3c(=O)n2CC(=O)Nc2ccccc2)c1` to `O=C(CSc1nnc(-c2ccc(-c3nc4ccccc4[nH]3)cc2)o1)Nc1ccccc1`, the growth rises from 65.9% to 86%.

Going from `CC[C@]12C=CCN3CC[C@@]4(c5ccc(OC)cc5N(C)[C@H]4[C@@](O)(C(=O)OC)[C@@H]1OC(=O)CCCC[P+](c1ccc(F)cc1)(c1ccc(F)cc1)c1ccc(F)cc1)[C@@H]32` to `CS(=O)(=O)Nc1cccc(-n2c(COc3ccc(OC(F)(F)F)cc3)nc3ccccc32)c1`, the growth rises from 49.7% to 124%.

Going from `FC(F)(F)c1cc2c(Cl)ncnc2n1CCN1CCCCC1` to `Cc1cccc(NCC(=O)N2CCN(c3ncnc4c3cnn4-c3ccccc3)CC2)c1`, the growth falls from 95% to 83.8%.

Compared with `O=C(CSc1nnc(-c2ccc(-c3nc4ccc(Cl)cc4[nH]3)cc2)o1)Nc1ccccc1`, `c1ccc(CSc2nnc(-c3ccc4nc(-c5ccccc5)[nH]c4c3)o2)cc1` is higher in growth: 49.9% for the first, 75.3% for the second.

Going from `O=C(CSc1nc2sc3c(c2c(=O)n1-c1ccc(Cl)cc1)CCCC3)NNC(=O)c1ccc(Br)cc1` to `Nc1nn2c(-c3cc4ccccc4oc3=O)ccnc2c1N=Nc1ccccc1`, the growth rises from 58.8% to 82.3%.

Compared with `O=C1NC(=NC23CC4CC(CC(C4)C2)C3)N/C1=C\c1ccc2ncccc2c1`, `O=C1NC(=S)/C(=C/c2cn(-c3ccccc3)nc2-c2ccccc2)S1` is higher in growth: 45.7% for the first, 47.9% for the second.

`CCCCCCCCCCCCCCCCCC(=O)Nc1ccc(OC)cc1` showed a growth of 114%.

`Cc1cc(N=C(N)c2ccccc2)ccc1OCCCCCCCCn1ccnc1` was tested, and the growth was 1.47% (active).
`O=C(c1cc2cc(OCCCN3CCC3)ccc2[nH]1)N1C[C@@H](CCl)c2c1cc(OCc1ccccc1)c1ccccc21` was tested, and the growth was -76.9% (active).
In the case of `O=C(c1ccc(Cl)cc1)C1[C@H](c2ccccc2Cl)[C@@H](c2ccccc2)NC12C(=O)Nc1ccccc12` (stereo partly drawn), the growth is reported as -5.18% (active).
In the case of `O=C(N/N=C/c1ccsc1)c1[nH]c2ccc(Br)cc2c1-c1ccccc1`, the growth is reported as -57.4% (active).

In the case of `CCCCCCCCc1cccc(CC(=O)Nc2ccc(C)cc2C(=O)O)c1`, the growth is reported as 75.6% [25 µM].
